Assay outcomes from PubChem BioAssay.
NTR1 ag: agonists of human neurotensin receptor NTR1 | P30989 | NTR1-U2OS beta-arrestin-GFP spot imaging, agonist mode | activation, % at 20 µM | hit rate 0.17% among 330,000 | AID 493036;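 active = activation at or above 40% of the spot to cytoplasm intensity ratio, with at least 20 cells analyzed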;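 note: 0% = DMSO without peptide and 100% = 100 nM NTR1 peptide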
TLR4-MyD88 BLA: blocks binding of human TLR4 to MyD88 | HeLa CL3-4 TLR4/MyD88 BLA complementation, FRET ratio | inhibition, % at 8.4 µM | AID 861 | hit rate 0.18% among 200,000 | O00206+Q99836; in the data active = inhibition above about 25%;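 note: 0% = vehicle and 100% = reference inhibitor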
Target sequence (O00206 whole entry, looked up): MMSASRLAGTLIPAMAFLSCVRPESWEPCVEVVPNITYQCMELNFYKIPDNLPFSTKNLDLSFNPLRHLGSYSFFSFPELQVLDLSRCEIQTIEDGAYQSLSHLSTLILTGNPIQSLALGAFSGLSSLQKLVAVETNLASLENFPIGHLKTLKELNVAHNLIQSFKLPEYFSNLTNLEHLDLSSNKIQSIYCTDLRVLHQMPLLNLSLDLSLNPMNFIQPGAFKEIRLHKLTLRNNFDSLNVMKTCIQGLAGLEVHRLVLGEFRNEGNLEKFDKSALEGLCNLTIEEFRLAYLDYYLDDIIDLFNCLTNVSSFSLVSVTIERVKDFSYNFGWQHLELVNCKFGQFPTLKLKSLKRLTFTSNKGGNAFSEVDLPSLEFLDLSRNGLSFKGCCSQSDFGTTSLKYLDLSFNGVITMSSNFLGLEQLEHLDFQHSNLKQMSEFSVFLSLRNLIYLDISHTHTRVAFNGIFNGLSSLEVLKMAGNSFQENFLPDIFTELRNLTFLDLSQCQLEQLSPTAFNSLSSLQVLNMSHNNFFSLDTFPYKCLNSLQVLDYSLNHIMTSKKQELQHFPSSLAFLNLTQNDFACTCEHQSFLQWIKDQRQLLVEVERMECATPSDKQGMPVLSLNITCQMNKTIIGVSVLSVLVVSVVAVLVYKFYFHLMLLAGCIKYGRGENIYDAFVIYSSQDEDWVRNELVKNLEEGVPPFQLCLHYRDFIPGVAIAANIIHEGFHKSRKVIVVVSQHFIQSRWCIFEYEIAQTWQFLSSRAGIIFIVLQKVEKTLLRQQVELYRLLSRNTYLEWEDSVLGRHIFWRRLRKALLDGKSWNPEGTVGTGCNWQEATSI
Target sequence (Q99836 whole entry, looked up): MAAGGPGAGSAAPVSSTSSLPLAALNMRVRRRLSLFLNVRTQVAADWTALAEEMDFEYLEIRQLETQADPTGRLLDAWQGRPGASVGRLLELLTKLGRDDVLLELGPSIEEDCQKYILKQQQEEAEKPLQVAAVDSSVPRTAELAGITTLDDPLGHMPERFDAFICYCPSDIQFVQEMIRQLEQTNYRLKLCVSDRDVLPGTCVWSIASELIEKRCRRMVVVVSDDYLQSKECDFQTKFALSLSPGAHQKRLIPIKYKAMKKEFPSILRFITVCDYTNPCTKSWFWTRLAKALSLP
B2AR ag: activates human beta-2 adrenergic receptor causing internalization; Am2.2-beta2AR cells, FAP receptor internalization, flow cytometry; response, % (concentration not given with the values); P07550; hit rate 0.43% among 340,000;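 active = response above a set limit, near 3 SD of response in nonfluorescent compounds, cut at about 42% in these data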
NOD2 RIPK2 PPI: blocks binding of human NOD2 to RIPK2 | CHO BLA complementation NOD2-RIPK2, CCF4 ratio | inhibition, % at 4.98 µM | hit rate 0.38% among 360,000 | AID 624267; in the data active = inhibition above about 21%;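 note: 0% = vehicle only and 100% = reference blocker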
TLR9-MyD88 inh: blocks human TLR9 binding to MyD88 | Q9NR96+Q99836 | CHO BLA complementation TLR9-MyD88, CCF4 FRET ratio | inhibition, % at 4.98 µM | hit rate 0.21% among 340,000 | AID 504734;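 active = inhibition above the mean over all tested compounds plus 3 SD, cut at about 21% in these data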;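 note: 0% = DMSO only wells and 100% = clavulanate BLA inhibitor control wells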
Bfl-1 A1 inh: inhibitors of the anti-apoptotic protein A1, read as caspase activation; MEF A1-2A-BIM cells, Caspase-Glo 3/7 luminescence, 3 h; percent of clofoctol response, vehicle zero; caspase activation, % (no concentration beside the values); hit rate 0.066% among 330,000; AID 2462;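 active = over half of replicate activation scores above 10%, or exactly half above 10 with the replicate mean above 10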
NOD2-RIPK2 conf: confirmation of human NOD2-RIPK2 interaction inhibitors; shares compounds with NOD2 RIPK2 PPI; CHO cells, NOD2-RIPK2 BLA complementation, CCF4 FRET; inhibition, % at 4.98 µM; hit rate 70% among 1,200;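 active = mean inhibition across replicates above a set limit taken from the earlier primary screen, cut at about 21% in these data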;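 note: 0% = DMSO-only wells and the high end = clavulanate BLA-blocked wells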
NOD2 BLA counter: hits BLA reporter in NOD2-RIPK2 inhibitor counterscreen. shares compounds with NOD2 RIPK2 PPI. CHO BLA reporter, CCF4 FRET ratio. inhibition, % at 4.98 µM. hit rate 57% among 1,200;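 active = mean inhibition above the low-control mean inhibition plus three low-control SD, cut at about 11% in these data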;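 note: 0% = DMSO only wells and 100% = clavulanate high control wells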
An asterisk follows results filed as active; nt = not tested or not shown. An excerpt weighted towards active compounds, which were near 0.97% of everything screened.

SMILES	NTR1 ag	TLR4-MyD88 BLA	B2AR ag	NOD2 RIPK2 PPI	TLR9-MyD88 inh	Bfl-1 A1 inh	NOD2-RIPK2 conf	NOD2 BLA counter
O=C(C[n+]1ccccc1)c1ccc(NC(=O)c2ccccc2)cc1	-2.1	15.1	-3.8	35.2*	-0.2	-0.6	-1.1	-6.7
COc1cc(OC)c(/C=N/NC(N)=S)cc1Br	-1.3	-5.4	-5.9	0.0	7.5	0.1	nt	nt
CC(C)(C)c1nc2c(C#N)c(-c3ccc(Cl)cc3)ccn2n1	0.9	1.2	3.2	23.8*	2.4	0.8	2.3	-1.9
CCc1n[nH]c(=S)n1/N=C/c1ccc(N(C)c2ccccc2)cc1	14.6	1.1	1.1	0.2	-4.3	0.2	nt	nt
CC(=O)c1cc(Cl)ccc1OC(=O)c1ccco1	0.5	0.9	-2.9	-1.2	4.4	0.2	nt	nt
COc1ccc(/C=N/NC(=O)c2nc(Cl)c(Cl)c(N)c2Cl)cc1COc1ccc(F)cc1F	7.3	-16.8	26.6	-3.3	-9.6	0.5	nt	nt
COc1ccc(C2=NN(c3ccc(C(=O)O)cc3)C(c3ccc(OC)c(OC)c3)C2)cc1 (stereo not given)	1.7	nt	7.1	24.7*	9.2	0.2	19.6	30.9*
Cc1c2cnn(CC(=O)Nc3c(F)c(F)cc(F)c3F)c(=O)c2c(C)n1Cc1ccccc1F	-0.1	17.5	4.9	23.7*	-4.2	0.2	9.6	-1.0
CS(=O)(=O)c1ccc(S(=O)CC(=O)OCc2ccccc2)c([N+](=O)[O-])c1 (stereo not given)	nt	16.5	43.7*	25.2*	12.4	nt	56.4*	25.4*
Cc1occc1C(=O)N/N=C/C=C/c1ccc(N(C)C)cc1	-0.4	nt	8.7	26.9*	10.8	-4.3	37.2*	36.6*
CCNc1ccc(Br)cc(C(=O)/C=C/c2ccc3c(c2)OCO3)c1=O	-0.9	2.1	-4.8	-2.3	3.0	1.6	nt	nt
O=C(COc1ccccc1)N(Cc1cccc(F)c1)C1CCS(=O)(=O)C1 (stereo not given)	0.0	nt	0.2	-8.0	-5.9	1.7	nt	nt
CCOc1ccc(OCC)c(NC(=O)CSc2nc3cccnc3n2C)c1	1.7	-4.6	-6.1	-6.7	3.7	1.0	nt	nt
Cc1ccc(SC(C)C(=O)Nc2ccccc2-c2ccccc2)cc1 (stereo not given)	2.0	-9.9	10.1	42.9*	-6.1	-0.1	2.9	-2.5
O=C(NCCCO)/C(=C/c1ccc(-c2cccc([N+](=O)[O-])c2)o1)NC(=O)c1ccccc1	0.7	-5.3	-13.9	6.8	5.6	0.3	nt	nt
COc1ccc(-c2cc(C(F)(F)F)nc(S(C)(=O)=O)n2)cc1	17.4	14.6	35.1	32.5*	16.8	0.2	42.4*	1.6
COC(=O)c1c(-c2ccc(OC)cc2)sc2cc3c(cc12)OCO3	6.5	nt	-6.0	-13.3	-15.5	1.7	nt	nt
Cc1ccc(S(=O)(=O)Oc2ccccc2/C=N/NC(N)=S)cc1	1.4	-9.2	4.8	24.2*	-3.5	0.3	10.7	0.3
N#Cc1ccccc1Cn1cc(/C=C/[N+](=O)[O-])c2ccccc21	27.8	-5.5	94.8*	41.6*	6.8	0.5	69.8*	9.3
CN(C)S(=O)(=O)c1cccc(COC(=O)c2cc([N+](=O)[O-])ccc2N2CCOCC2)c1	0.7	nt	8.2	10.1	1.6	-0.1	nt	nt
O=C1Nc2ccccc2/C1=C\C(=O)c1ccccc1	15.6	nt	19.9	29.6*	1.0	0.4	29.3*	-2.3
O=C(NC(=S)Nc1sc2c(c1C(=O)O)CCCC2)c1ccccc1	3.7	nt	4.8	35.3*	-0.6	0.2	0.8	-6.6
CCOC(=O)N1CCN(C(=O)C2CCN(C(=O)c3ccccc3C)CC2)CC1	nt	nt	48.7*	21.7*	14.0	nt	71.1*	17.6*
CCC(=O)c1ccc(OCC(=O)N2CCN(c3ccccn3)CC2)cc1	2.1	nt	-2.0	27.8*	6.9	1.0	-1.0	4.5
Cc1ccc(NC(=O)CCSc2nnc(-c3ccco3)o2)cc1	0.3	2.9	-6.1	-8.0	-10.5	0.8	nt	nt
SMILES	NTR1 ag	TLR4-MyD88 BLA	B2AR ag	NOD2 RIPK2 PPI	TLR9-MyD88 inh	Bfl-1 A1 inh	NOD2-RIPK2 conf	NOD2 BLA counter
O=C(Oc1c(CN2CCOCC2)cc(Cl)c2cccnc12)c1ccccc1	1.7	-7.2	4.8	-6.0	-3.6	0.4	nt	nt
Cc1ccc(NC2=C(Cl)C(=O)c3ccccc3C2=O)cc1	nt	-6.8	35.5	-3.2	-7.0	-1.0	nt	nt
O=C(CCCN1C(=O)/C(=C\c2cccs2)SC1=S)Nc1cccc(C(=O)O)c1	0.1	2.4	14.2	23.6*	3.1	-2.7	4.9	-4.1
ClC(Cl)(c1nnnn1-c1ccccc1)c1nnnn1-c1ccccc1	nt	-1.2	7.0	42.3*	12.3	-1.4	42.2*	7.0
CC(C)(C)NC(=O)C(C1CC1)n1c(=O)c(-c2cc3ccccc3[nH]2)nc2ccccc21 (stereo not given)	nt	nt	nt	41.8*	nt	nt	39.3*	61.5*
O=C(COc1cccc2ccccc12)N1CCN(c2ccccn2)CC1	3.0	0.9	-5.7	-9.5	-1.1	-0.5	nt	nt
Cn1c(CNC(=O)CNS(=O)(=O)c2ccc(Br)cc2)cc(=O)n(C)c1=O	0.6	nt	2.6	-3.1	-3.4	0.0	nt	nt
CCN1CCc2c(sc(NC(=O)Cc3ccccc3)c2C(N)=O)C1	-2.3	nt	-9.3	-2.1	1.8	nt	nt	nt
CCC1(C)NC(=O)N(CC(=O)N2CCC(Cc3ccccc3)CC2)C1=O (stereo not given)	2.7	nt	2.8	-2.1	-8.6	0.4	nt	nt
C=Cc1ccc(CC2(C)C(=O)Nc3c(Cl)cccc32)cc1 (stereo not given)	nt	nt	nt	-7.8	nt	nt	nt	nt
CCOC(=O)C1CCN(Cc2cc(Cl)c3ccccc3c2O)CC1	10.9	nt	5.7	27.6*	4.0	0.2	3.9	5.0
